In all, about 320,000 compounds went through this assay and about 7,600 (2.4%) were called active. Roughly 3% stayed inconclusive and do not appear here. Calls follow the shape of the dose curve; as a rule, active = well fitted activation curve with a large enough effect; inconclusive = small, poorly fitted or top-dose-only effect; inactive = no such curve, though single readings can be large or run the other way. For the sample, actives were picked, then their nearest neighbours and some compounds at random.
Experiment: qHTS Assay for NPC1 Promoter Activators; also: nearly all actives have a fitted effect of over 60% in size;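 as to activation: reporter is driven by a mutant NPC1 promoter; % of control where 0% means no effect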
Settings: Huh7 NPC1 promoter luciferase reporter, 24 h; series mostly up to 9.22 µM; activation: at the top concentration
Outline: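 Huh7 reporter cells (NPC1 promoter driving luciferase) are dosed with compound for 24 h at 37 °C, 5% CO2; luciferase detection reagent is then added and luminescence measured after 10 min at ambient temperature.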
Potency is read from the fitted curve at half-maximal effect.

| SMILES | activation | Potency |
| --- | --- | --- |
| Cc1ccccc1Nc1nc(N)nc(CSc2nnc3ccccn23)n1 | 14.3% (inactive) | – |
| COc1ccc2cc(C(=O)O)n(CC(=O)c3ccccc3)c2c1 | -1.96% (inactive) | – |
| O=C(CNC(=O)c1ccccc1)NCC(=O)OCC(=O)c1ccccc1 | -2.12% (inactive) | – |
| COC(=O)Cc1[nH]n(-c2nc3ccccc3s2)c(=O)c1C(C)=Nc1ccc(OC)cc1 | -16% (inactive) | – |
| COc1cccc(/C=C/C(=O)Nc2ccc3c(c2)OCCO3)c1 | – | 2510 nM (active) |
| COc1cc(C(c2c(NC(=O)c3ccco3)sc(C)c2C)N2CCOCC2)cc(OC)c1OC (centres undefined) | -2.41% (inactive) | – |
| O=C(Nc1ccon1)c1nc[nH]c1C(=O)NCc1ccccc1 | 0.0628% (inactive) | – |
| CC(=O)Nc1ccc(/C=N/NC(=O)c2cccs2)cc1 | – | 2510 nM (active) |
| O=C(NCc1cccc(Cl)c1)C1=CC=CN2CCS(=O)(=O)N=C12 | 0.609% (inactive) | – |
| C[C@H](NC(=O)c1ccccc1Cl)C(=O)OCC(=O)N1CCN(c2ccccc2)CC1 | -0.198% (inactive) | – |
| CC(C)COC(=O)c1ccc(NC(=O)C2C3C=CC(C3)C2C(=O)O)cc1 (centres undefined) | – | 2240 nM (active) |
| O=C(CSc1nc2ccccc2c(=O)n1-c1ccc(F)cc1)NC1CC1 | -9.18% (inactive) | – |
| CCOc1ncccc1C(=O)OCC(=O)N1c2ccccc2CC1C (centres undefined) | -6.3% (inactive) | – |
| CC(=O)Nc1ccc(NC(=O)CSc2nnnn2C2CCCCC2)cc1 | -0.375% (inactive) | – |
| CC(Sc1nnc(C2CC2)n1C1CC1)C(=O)Nc1ccc(C(N)=O)cc1 (centres undefined) | -0.479% (inactive) | – |
| O=C(CSCc1ccccc1)N1CCc2ccccc21 | – | 2240 nM (active) |
| O=C(Nc1ccc2c(c1)OCO2)C1CC(c2c(F)cccc2Cl)=NO1 (centres undefined) | – | 3980 nM (active) |
| CN(C(=O)COC(=O)Cn1cnc2c1c(=O)n(C)c(=O)n2C)C1(C#N)CCCCC1 | -0.17% (inactive) | – |
| O=C(NNC(=O)c1cc2c(s1)CCCC2)c1ccccc1 | 21.2% (inactive) | – |
| CN(C(=O)COC(=O)CCCc1c[nH]c2ccccc12)c1c(N)n(Cc2ccccc2)c(=O)[nH]c1=O | -3.45% (inactive) | – |
| Cc1ccc(C)c(C(=O)COC(=O)Cn2[nH]c(=O)c3ccccc3c2=O)c1 | 0.0714% (inactive) | – |
| Cc1nc(COc2cccc(Cl)c2)sc1C(=O)/C=C/N(C)C | 18.5% (inactive) | – |

| SMILES | activation | Potency |
| --- | --- | --- |
| CCCCc1ccc(NS(=O)(=O)c2cccc(C(=O)N3CCCN(C)CC3)c2)cc1 | -2.91% (inactive) | – |
| O=C(CN1CCN(c2ccc(Cl)cc2)CC1)N1CCCC1 | -0.477% (inactive) | – |
| CC(=O)c1ccc(N2CCN(C(=O)CCc3ccccc3)CC2)cc1 | -1.38% (inactive) | – |
| O=C(Nc1ccc(NC(=O)c2ccc3c(c2)OCO3)cc1)c1cccc(Cl)c1 | -0.441% (inactive) | – |
| CC1CCc2sc(C(=O)NCC(c3ccco3)N3CCCCC3)cc2C1 (centres undefined) | -1.49% (inactive) | – |
| CC(C)c1ccc(C(=O)NCCCc2ccccc2)cc1 | – | 2820 nM (active) |
| Cc1ccc(CN2CC(C(=O)NNC(=O)Cn3ccc(C(F)(F)F)n3)CC2=O)cc1 (centres undefined) | -1.82% (inactive) | – |
| Cc1cccc(C)c1NC(=O)COC(=O)c1c(C)nn(-c2ccccc2)c1C | -0.881% (inactive) | – |
| Cc1cccc(NS(=O)(=O)c2ccc(C)c(C(=O)NCC(c3ccccc3)N(C)C)c2)c1 (centres undefined) | -5.65% (inactive) | – |
| Cc1nc(SCC(=O)NC2CCCCC2C)c(C#N)c(C)c1C (centres undefined) | -2.69% (inactive) | – |
| Cc1ccc2c(CN3CCN(S(=O)(=O)c4ccccc4C(F)(F)F)CC3)cc(=O)oc2c1 | -2.88% (inactive) | – |
| Cc1ccc(NC(=O)C(C)Sc2nnc(C3CC3)n2C2CC2)cc1S(=O)(=O)N1CCOCC1 (centres undefined) | 0.24% (inactive) | – |
| COCCN(C(=O)CC1CCCCC1)c1c(N)n(CC(C)C)c(=O)[nH]c1=O | 2.93% (inactive) | – |
| CN(C)/C=C/C(=O)c1ccccc1F | 0.124% (inactive) | – |
| CC1CCCCC12NC(=O)N(CC(=O)Nc1ccc(S(=O)(=O)Nc3ncccn3)cc1)C2=O (centres undefined) | 1.23% (inactive) | – |
| O=C(Nc1sc2c(c1C(=O)O)CCC2)c1ccccc1F | 6.62% (inactive) | – |
| COc1ccc(CNC(=O)c2ccc(NS(=O)(=O)c3ccc4[nH]c(=O)[nH]c4c3)cc2)cc1OC | 0.755% (inactive) | – |
| O=C(CSc1nnnn1C1CCCC1)N1CCCCC1 | – | 3550 nM (active) |
| CSc1ncccc1C(=O)NC1CCCCCC1 | -4.31% (inactive) | – |
| COc1ccc(-c2nc3n(c2Br)CCC3)cc1 | – | 2820 nM (active) |
| COc1ccc(C(=O)Nc2cccc(S(C)(=O)=O)c2)cc1 | 2.72% (inactive) | – |
| CN(C)S(=O)(=O)c1ccc(C(=O)NCC2(N3CCOCC3)CCCCC2)cc1 | -6.14% (inactive) | – |

| SMILES | activation | Potency |
| --- | --- | --- |
| O=C(Nc1cccnc1Cl)c1cc(-c2cccc(Cl)c2)on1 | -0.809% (inactive) | – |
| O=C1C=C(c2cccc(Cl)c2O)C[C@@H](c2ccc(F)cc2)C1 | -0.0087% (inactive) | – |
| O=C(Nc1ccc(Cl)cn1)c1ccc2c(c1)OCCO2 | – | 501 nM (active) |
| N#Cc1ccccc1S(=O)(=O)N1CCN(Cc2c(O)ccc3ccccc23)CC1 | -0.384% (inactive) | – |
| O=C(c1ccc(F)cc1)N1CCC(n2nnc3ccccc32)CC1 | – | 4470 nM (active) |
| Cc1ccc(OCC(=O)Nc2nnc(-c3ccco3)s2)cc1 | -2.26% (inactive) | – |
| Cc1cc(C(=O)CSc2nc(N)cc(=O)[nH]2)c(C)n1-c1cccc(F)c1 | -13.5% (inactive) | – |
| Cc1ccc(NC(=O)C(c2ccccc2)N2CCN(C(=O)c3ccco3)CC2)cc1 (centres undefined) | -1.36% (inactive) | – |
| COc1ccc(Cn2c(O)c(/C=C3/C=CC=N3)c(=O)[nH]c2=O)cc1 | 3.01% (inactive) | – |
| CCOc1ccc(N/C=C/C(=O)c2cc(OC)c(OC)c(OC)c2)cc1 | -10.5% (inactive) | – |
| O=C(Nc1nc(-c2ccc(-c3ccccc3)cc2)cs1)c1cnccn1 | 7.86% (inactive) | – |
| Cc1ccc(C(=O)CSc2nc3ccccc3c(=O)n2N)o1 | – | 3980 nM (active) |
| O=C(c1cn(-c2ccccc2)nc1-c1cccnc1)N1CCN(S(=O)(=O)c2ccccc2F)CC1 | -2.08% (inactive) | – |
| c1ccc(-n2nc3ccccc3n2)cc1 | -1.19% (inactive) | – |
| O=C(N/N=C/c1ccco1)c1csc2c1CCCC2 | 25.4% (inactive) | – |
| COc1ccc(OC)c(/C=C/C(=O)c2ccc3c(c2)OCO3)c1 | 18.9% (inactive) | – |
| CCN(CC)S(=O)(=O)c1ccc2[nH]c(=O)cc(C(=O)N(C)C3CCS(=O)(=O)C3)c2c1 (centres undefined) | -0.834% (inactive) | – |
| CCCC(NCC(=O)Nc1ccccc1C(=O)NC1CC1)c1ccccc1 (centres undefined) | -3.13% (inactive) | – |
| COc1ccc(-c2noc(CNC(=O)C(C)Oc3ccccc3)n2)cc1 (centres undefined) | -2.92% (inactive) | – |
| CC(C)(Oc1ccc(Cl)cc1)C(=O)OCC(=O)NCCc1ccc(S(N)(=O)=O)cc1 | -3.7% (inactive) | – |
| CCOc1ccc(S(=O)(=O)N(CC(=O)NCC(F)(F)F)Cc2ccco2)cc1 | -0.109% (inactive) | – |
| CCOc1ccc2oc(C(=O)N(CC)CC(=O)Nc3ccc(NC(C)=O)cc3)c(C)c2c1 | 5.68% (inactive) | – |

| SMILES | activation | Potency |
| --- | --- | --- |
| CCOC(=O)CSc1nnc(-c2cccc(Br)c2)o1 | -1.59% (inactive) | – |
| Cc1ccc(NC(=O)CNCc2ccccn2)cc1S(=O)(=O)N(C)C | 10.9% (inactive) | – |
| O=C1CC[C@H](O)CCN1[C@H](CSc1ccc(Br)cc1)Cc1ccccc1 | -5.67% (inactive) | – |
| C[C@H](NC(=O)C1CC(=O)N(c2ccc3c(c2)OCCO3)C1)C(=O)N1CCC(C(=O)O)CC1 (some centres undefined) | -3.35% (inactive) | – |
| O=C(Nc1nc2cc3c(cc2s1)OCCO3)c1cccc(S(=O)(=O)N2CCOCC2)c1 | 14.3% (inactive) | – |
| COC(=O)c1ccc(OC(=O)c2cnccn2)cc1 | 0.63% (inactive) | – |
| CCOC(=O)c1c(C)[nH]c(C2=NNC(=NC(C)COC)SC2)c1C (centres undefined) | – | 1580 nM (active) |
| COc1cc(C(=O)NNC(=O)CN2C(=O)NC3(CCCC3)C2=O)cc(OC)c1OC | 0.54% (inactive) | – |
| CN(C)c1nnnn1-c1ccc(Cl)cc1 | -5.32% (inactive) | – |
| COc1ccccc1NC(=O)COC(=O)COc1ccccc1F | 0.971% (inactive) | – |
| Cc1cccc(NC(=O)c2ccccc2NC(=O)C(C)(C)C)n1 | -4.9% (inactive) | – |
| CC(OC(=O)/C=C/c1ccccc1)C(=O)Nc1ccc(C(N)=O)cc1 (centres undefined) | -2.06% (inactive) | – |
| CCCN(C(=O)c1nc2nccc(C)n2n1)c1c(N)n(Cc2ccccc2)c(=O)[nH]c1=O | -1.99% (inactive) | – |
| Cc1cc(C)cc(NC(=O)c2cccc(NC(=O)C3C4CC5OC(=O)C3C5C4)c2)c1 (centres undefined) | 0.703% (inactive) | – |
| COc1ccccc1/C=C/C(=O)OCC(=O)NC1CCCCCC1 | -2.47% (inactive) | – |
| COCCn1c(C)cc(C(=O)CSc2nnc(C3CC3)n2C2CC2)c1C | -0.502% (inactive) | – |
| O=[N+]([O-])c1cccc(/C=N/Nc2ncc(Br)cn2)c1 | – | 2820 nM (active) |
| FC(F)Oc1ccccc1C1CC(c2ccc(Br)s2)Nc2ncnn21 (centres undefined) | -3.94% (inactive) | – |
| COc1ccccc1CNC(=O)COC(=O)CNS(=O)(=O)c1ccc(NC(C)=O)cc1 | -1.15% (inactive) | – |
| CC(C)Oc1ccc(S(=O)(=O)N2CCOCC2)cc1NC(=O)C1CCCC1 | 1.15% (inactive) | – |
| Cc1nnc(SCc2nc3ccccc3nc2C)s1 | 0.203% (inactive) | – |
| CC(C)n1ncc2c(C(=O)Nc3ccc(CC#N)cc3)cc(C3CC3)nc21 | 2.63% (inactive) | – |

| SMILES | activation | Potency |
| --- | --- | --- |
| COc1ccc(NC(=O)c2ccc(OC)cc2)cc1 | – | 1780 nM (active) |
| O=C(COC(=O)C1(c2ccc(F)cc2)CCCC1)N1CCNC1=O | 0.411% (inactive) | – |
| O=C(Nc1ccc(NC(=O)c2cccs2)cc1)c1ccc2ccccc2c1 | 0.298% (inactive) | – |
| O=C(CN1CCCSc2ccccc21)N1CCN(S(=O)(=O)c2cccc(F)c2)CC1 | -1.09% (inactive) | – |
| Cc1ccc(NC(=O)c2cc3ccccc3o2)cc1 | – | 3160 nM (active) |
| COc1ccc(/C=N/Nc2nc3ccccc3c(=O)[nH]2)cc1 | – | 3160 nM (active) |
| CC(C)(C)c1csc(NC2=NS(=O)(=O)c3ccccc32)n1 | – | 1410 nM (active) |
| Cc1cccc(NC(=O)COc2ccc(Br)cc2C)n1 | – | 2820 nM (active) |
| CCOc1ccc(C(=O)CCC(=O)Nc2ccncc2)cc1 | -3.49% (inactive) | – |
| COc1ccc(CCCc2nnc(SCc3nc4ccccc4c(=O)[nH]3)n2C)cc1 | -4.67% (inactive) | – |
| CNC(=S)N/N=C/c1ccc(N2CCOCC2)s1 | 2.1% (inactive) | – |
| Cc1cccc(C(=O)NC(=S)N2CCN(c3ccc([N+](=O)[O-])cc3)CC2)c1 | -0.538% (inactive) | – |
| CN(CC(=O)Nc1c(Cl)cccc1Cl)C(=O)CC1OC(=O)c2ccccc21 (centres undefined) | -3.28% (inactive) | – |
| CCc1ccccc1OCC(=O)Nc1ccc(C)c(S(=O)(=O)N2CCCCCC2)c1 | 0.449% (inactive) | – |
| COc1ccc(-c2cc(C3CCN(c4ncccc4[N+](=O)[O-])CC3)[nH]n2)cc1 | 1.28% (inactive) | – |
| CC(C)c1ccc(NC(=S)NC2CC3C=CC2C3)cc1 (centres undefined) | – | 3980 nM (active) |
| COc1cc(/C=N/NC(=O)c2ccc(N3CCCC3=O)cc2)ccc1O | – | 2510 nM (active) |
| CCC(=O)Nc1ccc2c(c1)nc(CCN1CCN(c3ccccn3)CC1)n2C | -10.8% (inactive) | – |
| O=C(/C=C/c1ccccc1[N+](=O)[O-])OCC(=O)N1CCCC1 | 10.4% (inactive) | – |
| Cc1cccc(-c2noc(-c3ccc(F)cc3)n2)c1 | – | 100 nM (active) |
| Cc1nc(NC(=O)c2ccc3c(c2)OCCO3)ccc1Br | – | 1000 nM (active) |
